Records with an inconclusive call do not appear. Where a call stands in place of a potency, no number is given. Calls of active or inactive are those of the source. Calls come from the whole dose curve; as a rule, active = well fitted inhibition curve with a large enough effect; inconclusive = small, poorly fitted or top-dose-only effect; inactive = flat fitted curve, though single readings scatter.
molecular target: Glutathione peroxidase 1 (Homo sapiens) (UniProt P07203); assay: Primary qHTS Assay for Inhibitors of Recombinant Selenoprotein Glutathione Peroxidase 1 (GPX1) (AID 1845191); details: recombinant GPX1, GR-coupled NADPH fluorescence, 15 min; series mostly up to 48.8 µM
How it was run: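 NADPH consumption tracked by fluorescence at 340/450 nm between t=0 and t=15 min, room temperature. Final mix: 10 nM GPX1, 100 nM glutathione reductase, 1 mM GSH, 0.5 mM NADPH, 0.5 mM cumene hydroperoxide, 0.01% BSA; 30 min compound–enzyme preincubation.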
Note: nearly all actives have a fitted effect of over 65% in size.

Chain of Glutathione peroxidase 1 (Homo sapiens) (P07203 whole entry, looked up): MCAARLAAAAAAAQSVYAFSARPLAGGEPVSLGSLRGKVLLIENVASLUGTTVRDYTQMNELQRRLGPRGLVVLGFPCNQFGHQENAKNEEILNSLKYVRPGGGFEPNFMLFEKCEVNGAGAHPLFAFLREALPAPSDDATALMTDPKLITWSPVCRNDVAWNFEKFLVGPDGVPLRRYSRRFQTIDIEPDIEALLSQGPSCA

Structure (SMILES)	Potency
COc1ccc(-c2cc(-c3ccc4c(c3)NC(=O)CO4)nc3c2COc2ccc(C)cc2-3)cc1	inactive
CN1CCc2cc(Nc3ncc(C4CC4)c(NCCCNC(=O)C4CCC4)n3)ccc2C1	inactive
CC(C)c1c(-c2cnn(C(C)(C)C)c2)nc2c(C#N)c[nH]n2c1=O	inactive
[Mn].[O]=[Mn][OH].[O]=[Mn][OH]	inactive
C[N+](C)(C)C1CCC(CC2CCC([N+](C)(C)C)CC2)CC1 (centres undefined)	inactive
Cn1cc(CN2CCN(C(c3ccccc3)c3ccccc3)CC2)cc1C#N	inactive
CC(C)C(=O)OCC(=O)[C@@]12OC(C3CCCCC3)O[C@@H]1C[C@H]1[C@@H]3CCC4=CC(=O)C=C[C@]4(C)[C@H]3[C@@H](O)C[C@@]12C (some centres undefined)	inactive
COc1ccc(OC)c(N2C(=O)C(Cl)=C(N3CCCCC3)C2=O)c1	inactive
Cc1ccc(-c2nc(-c3cc4cccc(OCc5cccc(C)c5)c4oc3=O)no2)cc1	inactive
O=C(Cn1ncc2c1-c1ccccc1OC2)N1CCN(c2ccccc2)CC1	inactive
Cc1ccc2c(c1)-c1nc(-c3ccc(Cl)cc3)cc(-c3coc4ccccc4c3=O)c1CO2	inactive
CC(NC(=O)c1ccccc1N=Cc1c(O)ccc2ccccc12)c1ccccc1 (centres undefined)	inactive

molecular target: Phospholipid hydroperoxide glutathione peroxidase GPX4 (Homo sapiens) (UniProt P36969); assay: Primary qHTS Assay for Inhibitors of Recombinant Selenoprotein Glutathione Peroxidase 4 (GPX4) (AID 1845192); details: recombinant GPX4, GR-coupled NADPH fluorescence, 15 min; series mostly up to 50 µM
How it was run: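 NADPH consumption followed by fluorescence at 340/450 nm, t=0 and after 15 min at room temperature. Reaction started with cumene hydroperoxide (0.5 mM final) after 30 min compound–GPX4 preincubation; final 200 nM GPX4, 100 nM GR, 1 mM GSH, 0.5 mM NADPH.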

Chain of Phospholipid hydroperoxide glutathione peroxidase GPX4 (Homo sapiens) (P36969 whole entry, looked up): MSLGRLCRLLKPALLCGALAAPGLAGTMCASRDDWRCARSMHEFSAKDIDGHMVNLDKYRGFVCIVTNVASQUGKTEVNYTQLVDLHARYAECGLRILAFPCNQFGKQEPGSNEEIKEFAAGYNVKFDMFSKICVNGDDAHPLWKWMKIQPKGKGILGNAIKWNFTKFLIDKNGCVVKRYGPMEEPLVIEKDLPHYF

Structure (SMILES)	Potency
CC[C@H]1OC(=O)[C@H](C)[C@@H](O[C@H]2C[C@@](C)(OC)[C@@H](O)[C@H](C)O2)[C@H](C)[C@@H](O[C@@H]2O[C@H](C)C[C@H](N(C)C)[C@H]2O)C(C)(O)C[C@@H](C)/C(=N\OCOCCOC)[C@H](C)[C@@H](O)[C@]1(C)O (some centres undefined)	inactive
CCC1OC(=O)C(C)C(OC2CC(C)(OC)C(O)C(C)O2)C(C)C(OC2OC(C)CC(N(C)C)C2O)C(C)(O)CC(C)C2NC(COCCOC)OC(C2C)C1(C)O (centres undefined)	inactive
CC(=O)O[C@]1(C(C)=O)CC[C@H]2[C@@H]3C=C(C)C4=CC(=O)CC[C@@H]4[C@H]3CC[C@@]21C	inactive
CC(C)OC(=O)[C@H](C)N[P@@](=O)(OC[C@H]1O[C@@H](n2ccc(=O)[nH]c2=O)[C@](C)(F)[C@@H]1O)Oc1ccccc1	inactive
CN1CC(O)c2cc(N=NC(=N)N)c(O)cc21 (centres undefined)	inactive
CO[C@H]1C[C@H](O[C@@H]2[C@H](C)O[C@H](O[C@@H]3/C(C)=C/C[C@@H]4C[C@@H](C[C@]5(C=C[C@H](C)[C@@H](C6CCCCC6)O5)O4)OC(=O)[C@@H]4C=C(C)C(O)[C@H]5OC/C(=C\C=C\[C@@H]3C)[C@]54O)C[C@@H]2OC)O[C@@H](C)[C@@H]1O (some centres undefined)	inactive
CN[C@H]1C(=O)N[C@@H]2Cc3ccc(cc3)Oc3cc4cc(c3O[C@@H]3O[C@H](C(=O)O)[C@@H](O)[C@H](O)[C@H]3NC(=O)CCCCCCCCC(C)C)Oc3ccc(cc3Cl)[C@@H](O)[C@@H]3NC(=O)[C@H](NC(=O)[C@@H]4NC(=O)[C@@H](NC2=O)c2cc(cc(O)c2Cl)Oc2cc1ccc2O)c1ccc(O)c(c1)-c1c(O[C@H]2O[C@H](CO)[C@@H](O)[C@H](O)[C@@H]2O)cc(O)cc1[C@@H](C(=O)NCCCN(C)C)NC3=O	inactive
OC(c1ccccc1)(c1ccccc1)C12CC[N+](CCOCc3ccccc3)(CC1)CC2	inactive
CC(C)CCC[C@@H](C)[C@H]1CC[C@H]2[C@@H]3CC=C4C[C@@H](O)CC[C@]4(C)[C@@H]3CC[C@]12C	inactive
[Mn].[O]=[Mn][OH].[O]=[Mn][OH]	inactive
C[N+](C)(C)C1CCC(CC2CCC([N+](C)(C)C)CC2)CC1 (centres undefined)	inactive
CC(C)C(=O)OCC(=O)[C@@]12OC(C3CCCCC3)O[C@@H]1C[C@H]1[C@@H]3CCC4=CC(=O)C=C[C@]4(C)[C@H]3[C@@H](O)C[C@@]12C (some centres undefined)	inactive
